Reference: PubChem BioAssay (EPA / NIEHS)
More than one record can exist for a structure, and the calls need not agree. Activity calls are given as the source filed them. The calls were made as follows: active = hit-call score of the fitted dose curve at least 0.9, where 1 is the maximum; inactive = score below 0.9.

Read-out: Broad substrate specificity ATP-binding cassette transporter ABCG2 (Homo sapiens) (UniProt Q9UNQ0)
Test: LTEA_HepaRG_ABCG2: Life Technologies and Expression Analysis (LTEA) Assay for ABC Transporter (ABCG2) using HepaRG (AID 2283465)
Conditions: mRNA level, 48 h; actives raise or lower the signal
Description: LTEA_HepaRG is a cell based, multiplexed-readout assay that uses HepaRG, a human liver cell line, with measurements taken at 48 hours after chemical dosing on a 96-well plate.LTEA_HepaRG_ABCG2 is one of 102 assay component(s) measured in the LTEA HepaRG cell culture assay. It is a marker of Steatosis/NR mediated transport.Data from the assay component LTEA_HepaRG_ABCG2 was analyzed into 1 endpoint. This assay endpoint, LTEA_HepaRG_ABCG2, was analyzed with bidirectional fitting relative to DMSO as the negative control and baseline of activity. Using a type of inducible reporter, measures of mRNA induction for gain or loss-of-signal activity can be used to understand regulation of transcription factor activity. To generalize the intended target to other relatable targets, this assay endpoint is annotated to the transporter intended target family, where the subfamily is ABC transporter.
A total of 1060 chemcials from the ToxCast library were tested in eight-point concentration-response experiments. Cell culture and cytotoxicity assays were conducted at Thermo Fisher Scientific's Custom Services facility (Madison, WI). A single lot of human HepaRG cells (Thermo Fisher Scientific, Frederick, MD) was used for the cell culture experiments. 96-well format collagen type I coated plates of human HepaRG cells were prepared using established methods. Briefly, cryopreserved HepaRG cells were thawed, plated at a density of approximately 100,000 cells/well in HepaRG Thaw, Plate, and General Purpose media (HPRG770, Thermo Fisher Scientific), and incubated for 48 hours. 0.5% DMSO was selected as vehicle control to balance the requisite need of DMSO in HepaRG cultures to maintain differentiation (for example, baseline metabolism, proportions of hepatocytes vs. cholangiocytes), while enabling further hepatic receptor pathway activation (for example, PXR and CAR) in response to chemical exposure. 48 hours after plating, the culture medium was replaced with HepaRG Serum-Free Incudtion Media. Cells were exposed to each test chemical in duplicate and maintained in CO2 incubators for another 48 hours. Chemical plates were thawed to room temperature and 200x concentrations of treatment groups were prepared. 8-point conentration-reponse curves were made with the highest exposure at 100 uM, followed by half-log dilutions, all in 0.5% DMSO. Each test plate contained variouse controls, induction positive controls (1mM phenobarbital), cytotoxicity positive controls ([…] aflatoxin B1), vehicle controls (0.5% DMSO), and total lysis controls (0.5% DMSO). Cell morphology images were taken using an Essen IncuCyte FLR automated microscope, with six 96-well plates imaged in about 24 minutes. Images were captured and exported and JPEG files. Spent culture media was transfered to black-well plates for the LDH assay, and remaining media was sorted at -80 C for later use. Cells were treated with RLT buffer and frozen until shipped for gene expression analysis. Total RNA was isolated from the cell suspension in 75 uL of Buffer RLT (Qiagen, Germantown, MD 20874) by Quintiles/Expression Analysis (Durham, NC) using a custom isolation procedure. Total RNA from each plate well was transferred to a preamplification plate. Fluidigm's 96.96 Dynamic ArrayTM (Fluidigm, Amsterdam, the Netherlands) technology was used for gene expression analyses by quantitative reverse transcription polymerase chain reaction (qRT-PCR, performed by Quintiles/Expression Analysis, Durham, NC)89. Standard TaqManTM Assays (Applied Biosystems/ThermoFisher Scientific, Foster City, CA) were used to assess the expression of 93 genes selected based on their selectivity and sensitivity to important hepatic receptors known to be modulated by environmental chemicals; importance in human hepatocyte functionality; and hepatotoxicity. […]

Broad substrate specificity ATP-binding cassette transporter ABCG2 (Homo sapiens), sequence (Q9UNQ0 whole entry, looked up): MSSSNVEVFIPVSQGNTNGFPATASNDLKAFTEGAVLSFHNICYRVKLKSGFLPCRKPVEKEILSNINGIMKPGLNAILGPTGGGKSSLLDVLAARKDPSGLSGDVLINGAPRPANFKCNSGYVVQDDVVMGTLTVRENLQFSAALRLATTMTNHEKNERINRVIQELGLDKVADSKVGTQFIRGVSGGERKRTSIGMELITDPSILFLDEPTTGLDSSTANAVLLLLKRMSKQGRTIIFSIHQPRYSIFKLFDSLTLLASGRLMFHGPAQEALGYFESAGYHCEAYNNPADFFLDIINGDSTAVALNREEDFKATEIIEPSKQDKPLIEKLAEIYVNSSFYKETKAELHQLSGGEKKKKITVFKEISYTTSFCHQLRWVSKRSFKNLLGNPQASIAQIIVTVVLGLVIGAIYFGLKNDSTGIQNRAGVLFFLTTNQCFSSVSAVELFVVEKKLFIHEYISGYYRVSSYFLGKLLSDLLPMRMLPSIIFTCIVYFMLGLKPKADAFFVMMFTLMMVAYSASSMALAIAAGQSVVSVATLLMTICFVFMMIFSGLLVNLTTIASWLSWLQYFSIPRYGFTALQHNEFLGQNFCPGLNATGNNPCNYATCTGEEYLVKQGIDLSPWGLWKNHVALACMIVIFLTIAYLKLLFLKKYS

`CN(C)N=O` was tested. Which outcome did it give?
The outcome was “inactive”.

For `CCCCCCCCc1ccc(O)cc1`, which outcome is on record?
The outcome was “inactive”.

Which AC50 does the source give for `O=C(Nc1ccc2[nH]ccc2c1)c1cc2cc(F)ccc2n1Cc1cccc(F)c1` here?
The AC50 was 32.2 µM (active).

`O=C(O)C(Cl)(Cl)Cl` was tested. Which outcome did it give?
Its outcome is “inactive”.

Which outcome does the source give for `CC(C)(C)c1cc(O)ccc1O` here?
The outcome was “inactive”.

For `CCN1CCC2(CC1)COc1cc3c(cc12)N(C(=O)c1ccc(-c2ccc(-c4nnc(C)o4)cc2C)cc1)CC3`, which outcome is on record?
The outcome was “inactive”.

With `C=CC(=O)OCCCCCC(C)C` as the compound, how does the outcome read?
The outcome was “inactive”.

With `C[C@@H]1C[C@@H]([C@H](O)CC2CC(=O)NC(=O)C2)C(=O)[C@@H](C)C1` as the compound, how does the AC50 read?
The AC50 was 10.4 µM (active).

`CC(C)(c1ccccc1)c1ccc(O)c(C(C)(C)c2ccccc2)c1` was tested. Which AC50 did it give?
The AC50 was 36.2 µM (active).

`CCOP(=S)(OCC)Oc1nc(Cl)c(Cl)cc1Cl` was tested. Which outcome did it give?
Its outcome is “inactive”.

How did the outcome turn out when `CC12CC1(C)C(=O)N(c1cc(Cl)cc(Cl)c1)C2=O` (configuration not stated) was run?
The outcome was “inactive”.

`Cn1sc(Cl)cc1=O` was tested. Which outcome did it give?
The outcome was “inactive”.

`CCC(=O)C(CC(C)N(C)C)(c1ccccc1)c1ccccc1` (configuration not stated) was tested. Which outcome did it give?
Its outcome is “inactive”.

With `COc1cc(-c2ccc(N)c(OC)c2)ccc1N` as the compound, how does the outcome read?
The outcome was “inactive”.

And the AC50?
Its AC50 is 25 µM (active).

How did the outcome turn out when `Oc1cccc2cccnc12` was run?
The outcome was “inactive”.

Which outcome does the source give for `CC(C)(OO)c1ccccc1` here?
Its outcome is “inactive”.

How did the outcome turn out when `O=C(O)C(F)(F)C(F)(F)C(F)(F)C(F)(F)C(F)(F)C(F)(F)F` was run?
Its outcome is “inactive”.

For `CCOP(=S)(OCC)SCSP(=S)(OCC)OCC`, which outcome is on record?
Its outcome is “inactive”.

For `O=[N+]([O-])c1ccc(O)c([N+](=O)[O-])c1`, which AC50 is on record?
The AC50 was 12.4 µM (active).

`CCC(C)(C)c1ccc(O)c(C(C)(C)CC)c1` was tested. Which outcome did it give?
The outcome was “inactive”.

For `ClC1(Cl)C2(Cl)C3(Cl)C4(Cl)C(Cl)(Cl)C5(Cl)C3(Cl)C1(Cl)C5(Cl)C24Cl` (configuration not stated), which outcome is on record?
The outcome was “inactive”.

`C=C(C)C(=O)[O][Sn]([CH2]CCC)([CH2]CCC)[CH2]CCC` was tested. Which AC50 did it give?
The AC50 was 0.917 µM (active).

With `ClCC(Cl)CCl` as the compound, how does the outcome read?
The outcome was “inactive”.

For `NC(=O)O`, which outcome is on record?
The outcome was “inactive”.

Which outcome does the source give for `C[C@]12CCC(=O)C[C@@H]1CC[C@@H]1[C@@H]2CC[C@]2(C)[C@@H](O)CC[C@@H]12` here?
Its outcome is “inactive”.

Which outcome does the source give for `CC(=O)[O][Hg][c]1ccccc1` here?
Its outcome is “inactive”.

With `O=C1C2(Cl)C3(Cl)C4(Cl)C(Cl)(Cl)C5(Cl)C3(Cl)C1(Cl)C5(Cl)C24Cl` (configuration not stated) as the compound, how does the AC50 read?
The AC50 was 15.8 µM (active).

`Cc1ccccc1N` was tested. Which outcome did it give?
The outcome was “inactive”.

How did the outcome turn out when `CC(C)(C)CC(C)(C)c1ccc(O)cc1` was run?
The outcome was “inactive”.

With `O=C(O)C(F)(F)C(F)(F)C(F)(F)C(F)(F)C(F)(F)C(F)(F)C(F)(F)C(F)(F)C(F)(F)C(F)(F)F` as the compound, how does the outcome read?
The outcome was “inactive”.

`O=c1[nH]c(=O)[nH]c(=O)[nH]1` was tested. Which outcome did it give?
Its outcome is “inactive”.
